Measured values from PubChem BioAssay (EPA / NIEHS).
Records with an inconclusive call do not appear. The source made the active and inactive calls. How the source made its calls: active means hit-call score of the fitted dose curve at least 0.9, where 1 is the maximum; inconclusive means response in the unintended direction; inactive means score below 0.9.

Target: human Insulin Receptor (InsR), INSR (gene 3643) (UniProt P06213)
Experiment: NVS_ENZ_hInsR: NovaScreen (NVS) Enzymatic Assay for human Insulin Receptor (InsR) (AID 2283168)
Protocol: NVS_ENZ_hInsR is a biochemical, single-readout assay that uses extracted gene-proteins in a cell-free assay. Measurements were taken 1 hour after chemical dosing in a 384-well plate.NVS_ENZ_hInsR is one of one assay component(s) measured or calculated from the NVS_ENZ_hInsR assay. It is designed to make measurements of enzyme activity, a form of enzyme reporter, as detected with fluorescence intensity signals by Fluorescence and electrophoretic mobility shift technology.Data from the assay component NVS_ENZ_hInsR was analyzed into 1 assay endpoint. This assay endpoint, NVS_ENZ_hInsR, was analyzed in the positive analysis fitting direction relative to DMSO as the negative control and baseline of activity. Using a type of enzyme reporter, loss-of-signal activity can be used to understand changes in the enzymatic activity as they relate to the gene INSR. Furthermore, this assay endpoint can be referred to as a primary readout, because this assay has produced multiple assay endpoints where this one serves a enzymatic activity function. To generalize the intended target to other relatable targets, this assay endpoint is annotated to the kinase intended target family, where the subfamily is receptor tyrosine kinase.
Binding assays used specific radioligands (tritiated, iodinated) with non-radioactive competitive displacement ligands in agonist or antagonist protocols (as indicated) and various reference compounds and inhibitors to titrate specific binding to receptors and transporters. Most enzyme assays (CYPs, kinases, phosphatases, proteases, HDACs) used recombinant protein and specific substrates (fluorescence mostly, some colorimetric and radioactive) and inhibitors, followed by a biochemical separation of substrate and product. All assays for the biochemical HTS were initially run in duplicate at a single concentration (10 uM for CYP450 assays and 25 uM for all others). Assay-chemical combinations meeting a pre-defined threshold (e.g., 30% inhibition and other criteria defined below) were then run in singleton concentration-response format with maximum concentration of 20 uM for CYPs and 50 uM for all others. Each assay was run with positive and negative controls, and concurrent controls on every plate. The follow-up (secondary) screen tested active chemical-pairs in concentration series, as well as a few additional assays not tested in the primary screen, some selected negative inactives, and several cases re-run in the concentration series for confirmatory purposes.

Chain of human Insulin Receptor (InsR), INSR (gene 3643) (P06213 whole entry, looked up): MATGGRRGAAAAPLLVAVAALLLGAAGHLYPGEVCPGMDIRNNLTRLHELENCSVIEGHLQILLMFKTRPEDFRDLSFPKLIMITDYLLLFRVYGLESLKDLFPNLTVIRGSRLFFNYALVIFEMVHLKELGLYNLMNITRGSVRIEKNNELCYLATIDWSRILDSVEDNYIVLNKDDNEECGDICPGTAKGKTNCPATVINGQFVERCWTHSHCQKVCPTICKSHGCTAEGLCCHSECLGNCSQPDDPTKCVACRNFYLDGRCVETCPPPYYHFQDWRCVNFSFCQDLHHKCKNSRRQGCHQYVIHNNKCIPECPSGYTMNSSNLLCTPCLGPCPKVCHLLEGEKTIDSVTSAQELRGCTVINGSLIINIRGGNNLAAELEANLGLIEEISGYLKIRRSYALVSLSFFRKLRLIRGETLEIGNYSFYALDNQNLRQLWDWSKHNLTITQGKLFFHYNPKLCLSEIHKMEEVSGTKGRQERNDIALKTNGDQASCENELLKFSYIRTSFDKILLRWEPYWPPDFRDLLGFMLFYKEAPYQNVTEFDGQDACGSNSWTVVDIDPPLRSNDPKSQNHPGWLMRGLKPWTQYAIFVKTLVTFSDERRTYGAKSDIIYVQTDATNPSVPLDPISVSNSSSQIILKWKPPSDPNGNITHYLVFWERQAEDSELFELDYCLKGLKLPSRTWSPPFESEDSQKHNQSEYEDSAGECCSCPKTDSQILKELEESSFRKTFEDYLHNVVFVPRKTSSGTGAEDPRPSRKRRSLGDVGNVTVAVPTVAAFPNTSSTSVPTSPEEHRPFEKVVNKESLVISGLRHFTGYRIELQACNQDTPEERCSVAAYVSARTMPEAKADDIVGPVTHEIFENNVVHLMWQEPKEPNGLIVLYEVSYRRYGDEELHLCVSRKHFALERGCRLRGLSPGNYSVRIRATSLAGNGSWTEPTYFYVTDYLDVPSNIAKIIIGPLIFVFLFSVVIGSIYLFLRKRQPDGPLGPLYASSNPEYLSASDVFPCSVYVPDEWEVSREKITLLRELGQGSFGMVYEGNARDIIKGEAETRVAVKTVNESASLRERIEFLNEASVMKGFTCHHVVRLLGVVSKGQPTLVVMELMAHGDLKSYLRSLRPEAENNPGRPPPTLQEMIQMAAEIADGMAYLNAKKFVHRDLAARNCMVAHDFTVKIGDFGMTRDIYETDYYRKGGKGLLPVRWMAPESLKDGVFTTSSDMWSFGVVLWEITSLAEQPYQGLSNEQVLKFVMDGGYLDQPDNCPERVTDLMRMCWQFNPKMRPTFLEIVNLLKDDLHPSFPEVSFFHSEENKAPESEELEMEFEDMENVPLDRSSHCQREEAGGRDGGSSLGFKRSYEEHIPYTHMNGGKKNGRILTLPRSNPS

Compound | outcome
CC(=O)OCCOCCOCCOC(C)=O | inactive
O=C(O)CCCCC(=O)O | inactive
CCc1c(C(=O)NN2CCCCC2)nn(-c2ccc(Cl)cc2Cl)c1-c1ccc(Br)cc1 | inactive
COc1cc(C=O)ccc1O | inactive

Target: human Janus Kinase 2 (Jak2), JAK2 (gene 3717) (UniProt O60674)
Experiment: NVS_ENZ_hJak2: NovaScreen (NVS) Enzymatic Assay for human Janus Kinase 2 (Jak2) (AID 2283169)
Outline: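 Single-point duplicate screen at 25 uM, with hits run in concentration series to a 50 uM top dose. Substrate-product separation by mobility shift with fluorescence detection, 1 h post-dosing; DMSO baseline.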

Chain of human Janus Kinase 2 (Jak2), JAK2 (gene 3717) (O60674 whole entry, looked up): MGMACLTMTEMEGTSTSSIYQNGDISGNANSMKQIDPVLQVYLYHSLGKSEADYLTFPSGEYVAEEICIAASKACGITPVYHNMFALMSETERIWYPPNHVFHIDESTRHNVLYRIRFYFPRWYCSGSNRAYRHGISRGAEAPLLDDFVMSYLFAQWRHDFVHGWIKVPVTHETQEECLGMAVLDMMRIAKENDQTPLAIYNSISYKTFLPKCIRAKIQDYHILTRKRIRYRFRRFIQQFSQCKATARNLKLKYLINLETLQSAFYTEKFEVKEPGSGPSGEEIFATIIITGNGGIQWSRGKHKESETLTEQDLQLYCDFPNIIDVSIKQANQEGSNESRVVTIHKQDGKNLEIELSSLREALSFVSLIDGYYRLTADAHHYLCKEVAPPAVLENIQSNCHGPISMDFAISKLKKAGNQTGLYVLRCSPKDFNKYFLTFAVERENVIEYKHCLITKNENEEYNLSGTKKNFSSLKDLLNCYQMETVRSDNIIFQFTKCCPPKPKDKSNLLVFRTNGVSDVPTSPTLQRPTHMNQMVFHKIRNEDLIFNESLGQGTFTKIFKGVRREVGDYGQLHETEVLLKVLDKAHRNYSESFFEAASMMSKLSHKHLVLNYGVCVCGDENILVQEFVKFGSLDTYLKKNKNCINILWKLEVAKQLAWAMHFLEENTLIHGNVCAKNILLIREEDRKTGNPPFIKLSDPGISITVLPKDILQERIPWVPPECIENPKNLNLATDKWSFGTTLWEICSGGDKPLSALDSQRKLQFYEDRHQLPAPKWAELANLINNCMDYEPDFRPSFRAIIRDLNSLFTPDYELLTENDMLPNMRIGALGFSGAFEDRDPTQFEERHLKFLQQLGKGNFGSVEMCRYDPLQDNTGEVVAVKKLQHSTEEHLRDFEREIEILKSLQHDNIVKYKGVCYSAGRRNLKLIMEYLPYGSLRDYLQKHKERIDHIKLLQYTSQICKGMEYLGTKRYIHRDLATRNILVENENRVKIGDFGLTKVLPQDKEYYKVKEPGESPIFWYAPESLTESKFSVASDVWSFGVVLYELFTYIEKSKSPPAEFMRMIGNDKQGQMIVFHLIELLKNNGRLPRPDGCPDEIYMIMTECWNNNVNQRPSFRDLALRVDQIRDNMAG

Compound | outcome | AC50
Cc1oc(-c2ccccc2)nc1CCOc1cccc2c1ccn2CCC(=O)O | inactive | –
Nc1nc(N)c2nc(CNc3ccc(C(=O)N[C@@H](CCC(=O)O)C(=O)O)cc3)cnc2n1 | – | 21.9 µM (active)
CCOC(=O)C(C)(C)Oc1ccc(Cl)cc1 | inactive | –
Cc1nc(-c2ccc3c(c2)CCN(CCC2CCC(NC(=O)/C=C/c4ccc(F)cc4)CC2)CC3)no1 (stereo unspecified) | – | 17.1 µM (active)
CC1=C(/C=C/C(C)=C/C=C/C(C)=C/CO)C(C)(C)CCC1 | inactive | –
CCCCCCCCCCCCCCCC | inactive | –
CCCCCCCCCCCCCCCCCC(=O)O | inactive | –
FC(F)(F)C(F)(F)C(F)(F)C(F)(F)C(F)(F)C(F)(F)CCI | inactive | –

Target: human MAP Kinase-Activated Protein Kinase 2 (MAPKAPK2), MAPKAPK2 (gene 9261) (UniProt P49137)
Experiment: NVS_ENZ_hMAPKAPK2: NovaScreen (NVS) Enzymatic Assay for human MAP Kinase-Activated Protein Kinase 2 (MAPKAPK2) (AID 2283178)
Outline: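 Chemicals screened in duplicate at 25 uM, then to 50 uM top concentration in concentration-response, against recombinant human MAPKAPK2; substrate conversion read 1 hr post-dosing by fluorescence after electrophoretic mobility-shift separation, loss-of-signal relative to DMSO.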

Chain of human MAP Kinase-Activated Protein Kinase 2 (MAPKAPK2), MAPKAPK2 (gene 9261) (P49137 whole entry, looked up): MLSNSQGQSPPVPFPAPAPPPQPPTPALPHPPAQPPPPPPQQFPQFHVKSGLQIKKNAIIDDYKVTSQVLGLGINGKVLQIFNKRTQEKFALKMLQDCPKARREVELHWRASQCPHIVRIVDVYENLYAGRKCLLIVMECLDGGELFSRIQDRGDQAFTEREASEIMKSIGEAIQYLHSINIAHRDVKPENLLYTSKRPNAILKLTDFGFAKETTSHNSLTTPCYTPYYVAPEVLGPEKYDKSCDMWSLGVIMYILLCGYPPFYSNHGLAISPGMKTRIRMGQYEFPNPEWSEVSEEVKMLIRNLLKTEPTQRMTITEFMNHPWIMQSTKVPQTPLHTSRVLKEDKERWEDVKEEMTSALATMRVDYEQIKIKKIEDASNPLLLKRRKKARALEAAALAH

Compound | outcome | AC50
CC(C)c1ccc(C(=O)N=C(N)N)cc1S(C)(=O)=O | inactive | –
CCOC(=O)CCC(=O)OCC | inactive | –
Nc1ccc2c(c1)C(=O)c1ccccc1C2=O | – | 16.5 µM (active)
COc1cc(-c2nc(NC(=O)c3cc4cc(C)cc(C)c4n3CC(=O)O)sc2CCC2CCCCC2)c(OC)cc1Cl | – | 6.49 µM (active)

Target: Collagenase 3 (Homo sapiens) (UniProt P45452)
Experiment: NVS_ENZ_hMMP13: NovaScreen (NVS) Enzymatic Assay for human Matrix Metalloproteinase-13 (MMP13) (AID 2283182)
Outline: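 Recombinant MMP13 cleaving fluorescent substrate, cell-free, measured 1 h after dosing. Primary duplicate screen at 25 uM; actives tested in concentration-response up to 50 uM; loss of signal relative to DMSO.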

Compound | AC50 | outcome
CN[C@H]1CC[C@@H](c2ccc(Cl)c(Cl)c2)c2ccc(S(N)(=O)=O)cc21 | 2.36 µM (active) | –
COCCOC[C@H](CC1(C(=O)NC2CCC(C(=O)O)CC2)CCCC1)C(=O)Oc1ccc2c(c1)CCC2 (stereo partly specified) | 17.3 µM (active) | –
Cc1nc(-c2ccc3c(c2)CCN(CCC2CCC(NC(=O)/C=C/c4ccc(F)cc4)CC2)CC3)no1 (stereo unspecified) | 5.67 µM (active) | –
CC1=C(/C=C/C(C)=C/C=C/C(C)=C/CO)C(C)(C)CCC1 | 18.2 µM (active) | –
CN1CCN(Cc2cc(-c3ccc4[nH]c(=O)oc4c3)co2)[C@@H](c2ccc(F)cc2)C1 | 7.74 µM (active) | –
Cc1cccc([N+](=O)[O-])c1C | 2.06 µM (active) | –
c1cc(-c2ccncc2)ccn1 | – | inactive

Target: human Matrix Metalloproteinase-7 (MMP7), MMP7 (gene 4316) (UniProt P09237)
Experiment: NVS_ENZ_hMMP7: NovaScreen (NVS) Enzymatic Assay for human Matrix Metalloproteinase-7 (MMP7) (AID 2283183)
Outline: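 Compounds first tested at 25 uM in duplicate, then at up to 50 uM in concentration series if active. Protease activity measured by fluorescence intensity 1 h after dosing, with fitting relative to DMSO.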

Chain of human Matrix Metalloproteinase-7 (MMP7), MMP7 (gene 4316) (P09237 whole entry, looked up): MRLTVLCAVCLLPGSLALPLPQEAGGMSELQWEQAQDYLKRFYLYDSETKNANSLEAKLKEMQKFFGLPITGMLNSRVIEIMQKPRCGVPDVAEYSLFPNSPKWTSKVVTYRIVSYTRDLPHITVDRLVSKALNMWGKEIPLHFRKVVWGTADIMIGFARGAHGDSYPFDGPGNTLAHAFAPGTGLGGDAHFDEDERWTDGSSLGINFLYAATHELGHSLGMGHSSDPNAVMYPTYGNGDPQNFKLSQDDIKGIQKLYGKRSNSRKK

Compound | outcome
CCCCCCCCCCCC(=O)OC | inactive
Cc1oc(-c2ccccc2)nc1CCOc1cccc2c1ccn2CCC(=O)O | inactive
CC=Cc1ccc(O)c(OC)c1 | inactive
CN[C@H]1CC[C@@H](c2ccc(Cl)c(Cl)c2)c2ccc(S(N)(=O)=O)cc21 | inactive
CNC(=O)[C@H]1O[C@@H](n2cnc3c(NCc4cc(Cl)ccc4OCc4cc(C)no4)ncnc32)[C@H](O)[C@@H]1N | inactive
C[Si]1(C)O[Si](C)(C)O[Si](C)(C)O[Si](C)(C)O1 | inactive
OC[C@@H](O)[C@@H](O)[C@H](O)[C@H](O)CO | inactive
Nc1ccc(S(=O)(=O)c2ccc(N)cc2)cc1 | inactive
CN1CCN(Cc2cc(-c3ccc4[nH]c(=O)oc4c3)co2)[C@@H](c2ccc(F)cc2)C1 | inactive
CCCCCCC(=O)OCC | inactive
O=[N+]([O-])C(CO)(CO)CO | inactive
CC(C)(C)c1cc(O)c(C(C)(C)C)cc1O | inactive

Target: human Matrix Metalloproteinase-2 (MMP2), MMP2 (gene 4313) (UniProt P08253)
Experiment: NVS_ENZ_hMMP2: NovaScreen (NVS) Enzymatic Assay for human Matrix Metalloproteinase-2 (MMP2) (AID 2283184)
Outline: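 Compounds first screened in duplicate at a single 25 uM, with actives followed up in concentration series. Recombinant human MMP2 cleaves a fluorogenic substrate; fluorescence taken at 1 h, inhibition fitted relative to DMSO.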

Chain of human Matrix Metalloproteinase-2 (MMP2), MMP2 (gene 4313) (P08253 whole entry, looked up): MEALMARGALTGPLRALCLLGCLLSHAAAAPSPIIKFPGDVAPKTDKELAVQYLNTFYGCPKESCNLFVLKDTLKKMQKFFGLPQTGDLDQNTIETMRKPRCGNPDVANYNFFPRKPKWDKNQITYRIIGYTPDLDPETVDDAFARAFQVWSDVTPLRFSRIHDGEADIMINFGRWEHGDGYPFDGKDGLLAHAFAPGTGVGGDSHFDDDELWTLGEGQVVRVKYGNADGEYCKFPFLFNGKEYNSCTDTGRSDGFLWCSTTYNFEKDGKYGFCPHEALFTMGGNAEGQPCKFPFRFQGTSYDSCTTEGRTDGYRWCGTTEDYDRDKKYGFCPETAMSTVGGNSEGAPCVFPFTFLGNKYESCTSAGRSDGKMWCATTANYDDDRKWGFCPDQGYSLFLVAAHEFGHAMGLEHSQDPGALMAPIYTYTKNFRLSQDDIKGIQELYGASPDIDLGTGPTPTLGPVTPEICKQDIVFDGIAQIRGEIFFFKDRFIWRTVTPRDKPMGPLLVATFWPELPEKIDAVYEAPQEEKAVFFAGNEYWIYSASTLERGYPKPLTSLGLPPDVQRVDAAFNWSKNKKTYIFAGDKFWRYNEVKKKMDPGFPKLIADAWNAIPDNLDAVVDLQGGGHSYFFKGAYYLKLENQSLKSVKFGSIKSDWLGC

Compound | outcome | AC50
Cc1ccc2ncccc2c1 | inactive | –
COCCOC[C@H](CC1(C(=O)NC2CCC(C(=O)O)CC2)CCCC1)C(=O)Oc1ccc2c(c1)CCC2 (stereo partly specified) | – | 19.8 µM (active)
Cc1nc(-c2ccc3c(c2)CCN(CCC2CCC(NC(=O)/C=C/c4ccc(F)cc4)CC2)CC3)no1 (stereo unspecified) | – | 13.7 µM (active)
C[Si]1(C)O[Si](C)(C)O[Si](C)(C)O[Si](C)(C)O1 | inactive | –
Cc1nc(C)nc(N2C[C@@H](C)N(c3ccnc([C@@H](C)O)n3)[C@@H](C)C2)n1 | – | 7.26 µM (active)
CCCc1cc(=O)[nH]c(=S)[nH]1 | inactive | –

Target: human Matrix Metalloproteinase-3 (MMP3), MMP3 (gene 4314) (UniProt P08254)
Experiment: NVS_ENZ_hMMP3: NovaScreen (NVS) Enzymatic Assay for human Matrix Metalloproteinase-3 (MMP3) (AID 2283185)
Outline: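 Fluorescent substrate turnover by recombinant MMP3 read after 1 h, signal loss scored against DMSO. Compounds first run in duplicate at 25 uM single dose, then actives confirmed by concentration series.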

Chain of human Matrix Metalloproteinase-3 (MMP3), MMP3 (gene 4314) (P08254 whole entry, looked up): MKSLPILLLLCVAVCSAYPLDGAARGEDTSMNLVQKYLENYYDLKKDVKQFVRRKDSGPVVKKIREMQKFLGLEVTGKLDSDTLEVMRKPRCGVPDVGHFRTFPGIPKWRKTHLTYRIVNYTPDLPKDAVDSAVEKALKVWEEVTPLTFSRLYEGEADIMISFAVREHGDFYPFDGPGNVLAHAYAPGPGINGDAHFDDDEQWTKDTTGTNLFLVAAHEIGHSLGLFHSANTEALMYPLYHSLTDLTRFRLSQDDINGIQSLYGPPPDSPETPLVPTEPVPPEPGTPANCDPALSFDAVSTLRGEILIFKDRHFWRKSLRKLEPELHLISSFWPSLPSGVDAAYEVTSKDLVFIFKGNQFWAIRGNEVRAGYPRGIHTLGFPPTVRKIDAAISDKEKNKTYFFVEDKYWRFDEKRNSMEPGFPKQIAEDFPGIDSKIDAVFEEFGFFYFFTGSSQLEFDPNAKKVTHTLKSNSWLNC

Compound | AC50 | outcome
COc1cc(S(=O)(=O)O)c(C)cc1N=Nc1c(O)ccc2cc(S(=O)(=O)O)ccc12 | 19.2 µM (active) | –
CN[C@H]1CC[C@@H](c2ccc(Cl)c(Cl)c2)c2ccc(S(N)(=O)=O)cc21 | – | inactive
Cc1nc(-c2ccc3c(c2)CCN(CCC2CCC(NC(=O)/C=C/c4ccc(F)cc4)CC2)CC3)no1 (stereo unspecified) | 16.6 µM (active) | –
CNC(=O)[C@H]1O[C@@H](n2cnc3c(NCc4cc(Cl)ccc4OCc4cc(C)no4)ncnc32)[C@H](O)[C@@H]1N | – | inactive
C[Si]1(C)O[Si](C)(C)O[Si](C)(C)O[Si](C)(C)O1 | – | inactive
CN1CCN(Cc2cc(-c3ccc4[nH]c(=O)oc4c3)co2)[C@@H](c2ccc(F)cc2)C1 | – | inactive
COc1cc(C=O)ccc1O | 3.71 µM (active) | –
Nc1ccc2c(c1)C(=O)c1ccccc1C2=O | 31.6 µM (active) | –
NCC1(Cc2noc(=O)[nH]2)CCCCC1 | – | inactive
CCCCc1ccc2c(n1)[C@@H](c1ccc(OC)cc1C[C@H](C)C(=O)O)[C@H](C(=O)O)[C@H]2c1ccc2c(c1)OCO2 | 38.6 µM (active) | –
